Screens (PubChem)
Sampled rows, rich in hits. Any-hit rate of the full collection: about 3.5%.
MITF inh = MITF inhibitors, primary screen, biochemical, AlphaScreen, human | Microphthalmia-associated transcription factor (Homo sapiens), O75030 | AlphaScreen MITF homodimerization, bead proximity signal | inhibition, % at 2.6 µM | 650,000 tested, 0.91% active; in the data active means inhibition above about 50%
GPR151 activ = activators of human GPR151, primary screen, cell-based, PathHunter beta-arrestin, luminescence; 650,000 tested, 1% active; PathHunter beta-arrestin GPR151 cells; G-protein coupled receptor 151 (Homo sapiens), Q8TDV0; activation, % at 11.2 µM; in the data active means activation above about 4.9%
FBW7 act = FBW7 E3 ligase activators, primary screen, biochemical, AlphaScreen, human; normalized activity (activation), % at 26.1 µM; 650,000 tested, 0.13% active; AlphaScreen FBW7–phospho-cyclin E peptide binding, activator screen; F-box/WD repeat-containing protein 7 (Homo sapiens), Q969H0; in the data active means normalized activity above about 1.9%;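 further: purified mutant Fbw7 with reduced substrate affinity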
Target sequence (Q969H0 whole entry, looked up): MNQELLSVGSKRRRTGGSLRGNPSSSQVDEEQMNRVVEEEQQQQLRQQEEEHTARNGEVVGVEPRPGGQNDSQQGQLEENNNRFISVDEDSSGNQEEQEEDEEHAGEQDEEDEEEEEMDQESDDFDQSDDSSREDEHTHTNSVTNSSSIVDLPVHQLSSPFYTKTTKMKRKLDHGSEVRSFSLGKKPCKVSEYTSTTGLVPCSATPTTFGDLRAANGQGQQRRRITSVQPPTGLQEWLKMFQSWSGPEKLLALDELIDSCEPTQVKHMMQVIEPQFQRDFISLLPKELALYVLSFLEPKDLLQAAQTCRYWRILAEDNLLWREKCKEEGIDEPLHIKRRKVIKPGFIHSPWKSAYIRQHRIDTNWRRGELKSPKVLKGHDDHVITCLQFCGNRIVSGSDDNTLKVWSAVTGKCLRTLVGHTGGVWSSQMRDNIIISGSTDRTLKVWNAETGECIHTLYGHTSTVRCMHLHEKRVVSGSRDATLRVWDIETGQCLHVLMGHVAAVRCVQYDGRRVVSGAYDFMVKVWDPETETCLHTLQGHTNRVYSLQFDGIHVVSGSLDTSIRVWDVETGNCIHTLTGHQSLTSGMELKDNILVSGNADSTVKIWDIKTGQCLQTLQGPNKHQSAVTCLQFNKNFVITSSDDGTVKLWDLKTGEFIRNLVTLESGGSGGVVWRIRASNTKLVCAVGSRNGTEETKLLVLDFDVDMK
TEAD-YAP inh = TEAD-YAP interaction inhibition, primary screen, TEAD-YAP interaction inhibitor project, luminescence, HEK-TIYL cells; TEAD-Gal4/YAP UAS-luciferase luminescence; inhibition, % at 9.12 µM; 640,000 tested, 1.4% active; AID 1259422, 2018; in the data active means inhibition above about 32%
GPR151 confirm = GPR151 activators, triplicate retest, confirmation, cell-based, PathHunter beta-arrestin, luminescence; GPR151 PathHunter beta-arrestin cells, 90 min; % of EA-reagent control over plate median; activation, % at 11.2 µM; 6,700 tested, under 10 active; shares compounds with GPR151 activ;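 active means mean percent activation across replicates above the confirmation screen cutoff of 4.91%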
GPR119 ag = GPR119 activators in beta-arrestin cells, counter-screen for GPR151 activator project, cell-based, PathHunter beta-arrestin, luminescence, triplicate; activation, % at 11.2 µM; 90 min; 0 = compound-well median, 100 = enzyme-acceptor control; AID 1508611, 2020; shares compounds with GPR151 activ; 6,700 tested, 0.3% active;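 active means mean percent activation in the counterscreen above 29.09%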;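 further: counterscreen on off-target GPR119 to flag nonselective hits from the GPR151 activator screen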
Each line names hits and unclear results; the compound was inactive in the other large screens (follow-up assays come after a bar, where shown).

O=C(Nc1cc(Sc2nc3ccccc3s2)cc([N+](=O)[O-])c1)c1ccc(F)c(F)c1	none
Fc1cccc(Nc2nc(Cl)nc(Cl)n2)c1	none
Cc1cccn2c(CNCCc3ccccn3)c(C(=O)N3CCOCC3)nc12	GPR151 activ 5.9 | GPR151 confirm inactive | GPR119 ag inactive
CCn1c(CCNC(=O)C(C)(C)C)nc2ccccc21	GPR151 activ 6.7 | GPR151 confirm inactive | GPR119 ag inactive
CC(=O)Oc1ccc(C(=O)c2ccccc2)c(OC(C)=O)c1	GPR151 activ 5.6 | GPR151 confirm inactive | GPR119 ag inactive
Cn1c(CC(=O)NN)nc2ccccc21	GPR151 activ 6.2 | GPR151 confirm inactive | GPR119 ag inactive
COc1ccccc1N1CCN(S(=O)(=O)c2cc(Cl)ccc2Cl)CC1	none
Cc1ccc(N(C(C)C(=O)Nc2ccccc2Br)S(C)(=O)=O)cc1 (stereo not drawn)	none
O=C(NCCN1CCN(S(=O)(=O)c2ccccc2)CC1)C(=O)NCc1ccco1	GPR151 activ 5.7 | GPR151 confirm inactive | GPR119 ag inactive
COc1ccc([N+](=O)[O-])cc1NC(=O)COC(=O)CC(c1ccccc1)c1ccccc1	GPR151 activ 5.2 | GPR151 confirm inactive | GPR119 ag inactive
CS(=O)(=O)N1CCC(Oc2cccc(C(=O)NCCCOc3cccnc3)c2)CC1	GPR151 activ 5.0 | GPR151 confirm inactive | GPR119 ag inactive
COc1cc(NC(=O)c2cccc(-n3cc(NC(=O)N[C@@H](C)c4ccccc4)cn3)c2)ccc1N1CCOCC1	GPR151 activ 5.7 | GPR151 confirm inactive | GPR119 ag inactive
COc1ccc(CN2CCNC(=O)C2CC(=O)NCC(C)(C)N2CCOCC2)cc1C (stereo not drawn)	none
CC(C)(C)c1ccc(C(=O)Nc2ccc(NC(=O)c3cccc(F)c3)cc2)cc1	none
O=C(Nn1c(SCc2cccc([N+](=O)[O-])c2)nc2ccccc2c1=O)c1ccccc1	none
O=C(Nc1nc2ccc3ccccc3c2s1)c1ccc(Br)cc1	none
O=S(=O)(CCOc1ccccc1)N1CCN(c2ccccc2F)CC1	none
Cc1cccn2c(=O)c(/C=C(\C#N)C(=O)N3CCOCC3)c(Oc3ccc(F)cc3)nc12	none
COc1ccc(OCC(O)CN2CCCCCC2)cc1 (stereo not drawn)	none
CCOC(=O)c1ccccc1NC(=O)N1CCOc2ccc(Cl)cc21	none
CS(=O)(=O)N(CC(=O)Nc1cccc(F)c1)c1ccccc1Cl	GPR151 activ 5.0 | GPR151 confirm inactive | GPR119 ag inactive
O=C(Cc1ccccc1)NCc1cccs1	none
O=C1N(C2Cc3ccccc3C2)C[C@@H]2C[C@@H](c3ccccc3F)N3CCC[C@@]123	GPR151 activ 15.2 | GPR151 confirm inactive | GPR119 ag inactive
C[C@H]1O[C@@H](O[C@H]2[C@@H](O)C[C@H](O[C@H]3[C@@H](O)C[C@H](O[C@H]4CCC5(C)[C@H](CC[C@@H]6[C@@H]5C[C@@H](O)C5(C)C(C7=CC(=O)OC7)CCC65O)C4)O[C@@H]3C)O[C@@H]2C)C[C@H](O)[C@@H]1O (stereo partly drawn)	GPR151 activ 5.0 (no result: TEAD-YAP inh) | GPR151 confirm inactive | GPR119 ag 98.4
Cc1c(C(=O)OCC(=O)c2ccccc2Cl)cccc1[N+](=O)[O-]	none
COc1ccc(C[C@@H]2NC(=O)[C@H]3CN(C(=O)c4ccc(-c5ccccc5)cc4)CCN3C2=O)cc1	none
Cc1c(NC(=O)c2cc(-c3ccc(Cl)c(Cl)c3)on2)c(=O)n(-c2ccccc2)n1C	GPR151 activ 8.5 | GPR151 confirm inactive | GPR119 ag inactive
C=CCNc1nc(NCc2ccccc2)nc(OCC)n1	none
CCCCOc1ccc2c3c(c(=O)oc2c1)CCC3	none
C#C[C@]1(OC(C)=O)CC[C@H]2[C@@H]3CCC4=CC(=O)CC[C@@H]4[C@H]3CCC21C (stereo partly drawn)	GPR151 activ 9.3 (no result: TEAD-YAP inh) | GPR151 confirm inactive | GPR119 ag inactive
C=C(C)COc1c(I)cc(C=O)cc1OC	GPR151 activ 6.6 | GPR151 confirm inactive | GPR119 ag inactive
N#Cc1c(-c2ccccc2)cc(-c2ccccc2)nc1SCc1ccc(Cl)cc1	GPR151 activ 5.5 | GPR151 confirm inactive | GPR119 ag inactive
Cc1ccc(CNC(=O)c2cc3c(s2)CS(=O)(=O)C3)cc1	GPR151 activ 5.7 | GPR151 confirm inactive | GPR119 ag inactive
CC(=O)Nc1sc(N/N=C/c2cccc(Cl)c2)nc1-c1cccs1	GPR151 activ 7.5 | GPR151 confirm inactive | GPR119 ag inactive
CC(C)(C)OC(=O)N[C@H]1CCC[C@@H](NC(=O)c2cccc(-n3cc(NC(=O)Cc4ccccc4)cn3)c2)C1	GPR151 activ 5.4 | GPR151 confirm inactive | GPR119 ag inactive
COC(=O)Cn1cnc2c1c(=O)[nH]c(=O)n2C	none
O=C1N=C(N2CCOCC2)S/C1=C\c1ccc(F)cc1	none
CNC(=O)/C(=C/c1cccc([N+](=O)[O-])c1)NC(=O)c1ccc(C(C)(C)C)cc1	GPR151 activ 6.0 | GPR151 confirm inactive | GPR119 ag inactive
O=C(CSc1nnnn1C1CCCCC1)N1CCCCC1	GPR151 activ 5.0 | GPR151 confirm inactive | GPR119 ag inactive
COCCn1c(Cc2ccccc2)n[nH]c1=S	none
CCOC(=O)c1ccc(N2C(=O)C(CC(=O)Nc3ccc(OC)cc3)N(CCCN3CCN(CC)CC3)C2=S)cc1 (stereo not drawn)	none
CC(C)(C)C(=O)NC1(C(F)(F)F)NC(=O)N(c2ccccc2F)C1=O (stereo not drawn)	GPR151 activ 6.6 | GPR151 confirm inactive | GPR119 ag inactive
Cc1nc2cnc(-c3ccc(O)cc3)cn2c1NC(=O)CC1CCOCC1	GPR151 activ 12 | GPR151 confirm inactive | GPR119 ag inactive
O=C(Nc1ccc2[nH]ncc2c1)C1CCN(C(=O)[C@H]2Cc3ccccc3CN2)C1 (stereo partly drawn)	none
O=C(COC(=O)c1cccs1)c1cccc(Br)c1	none
COCCNC(=O)Nc1nc(-c2ccc3c(c2)CCCC3)cs1	GPR151 activ 7.3 | GPR151 confirm inactive | GPR119 ag inactive
COc1ccc(CN[C@H]2C[C@H]3C(=O)N[C@H](CC(C)C)C(=O)N3C2)cc1	GPR151 activ 5.1 | GPR151 confirm inactive | GPR119 ag inactive
Cc1cnc(-c2ccc(C(=O)NC3CC3)cc2)nc1NCCCN1CCCC1=O	GPR151 activ 5.2 | GPR151 confirm inactive | GPR119 ag inactive
Cc1ccc(Cn2ccnc2SCC(=O)Nc2ccccc2F)cc1	GPR151 activ 8.6 | GPR151 confirm inactive | GPR119 ag inactive
O=C(Nc1ccc(Cl)c(-c2nc3ccccc3o2)c1)c1ccccc1Br	GPR151 activ 5.9 | GPR151 confirm inactive | GPR119 ag inactive
